Experimental data reported in PubChem BioAssay (NCATS).
Values joined by “and” are separate entries in the source; they are usually repeats but may differ in a detail not shown here. Equal values may be shown once. Inconclusive results are not listed. Active and inactive are the calls of the source. Unless noted, the call rests on the fitted dose curve; in most records, active means well fitted curve in the direction sought with a large enough effect; inconclusive means small, poorly fitted or top-dose-only effect, or another doubt; inactive means no such curve, though single readings can be large; an effect the other way counts as inactive or inconclusive.

What was measured:
[1] = molecular target: Cytochrome P450 2D6 (Homo sapiens) (UniProt P10635); assay: qHTS Assay for Inhibitors and Substrates of Cytochrome P450 2D6 (AID 891); further: potency means the concentration at half of the fitted maximal effect; nearly all actives have a fitted effect of over 60% in size
In short: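 Human CYP2D6 (5 nM) with 30 uM Luciferin-ME EGE (at Km) in 100 mM KPO4, compound preincubated 10 min, then NADPH regeneration system for 60 min at room temperature. Luciferin read by luminescence; normalized to 1.43 uM quinidine.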

[2] = molecular target: Glutathione peroxidase 1 (Homo sapiens) (UniProt P07203); assay: Primary qHTS Assay for Inhibitors of Recombinant Selenoprotein Glutathione Peroxidase 1 (GPX1) (AID 1845191); further: nearly all actives have a fitted effect of over 65% in size
In short: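 GR-coupled assay: compounds preincubated 30 min at room temperature with GPX1, then reaction started with CHP; final 10 nM GPX1, 1 mM GSH, 0.5 mM CHP, 0.5 mM NADPH, 100 nM GR, 0.01% BSA, pH 7.5 Tris buffer. NADPH fluorescence (340/450 nm) read at 0 and 15 min.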

[3] = molecular target: Phospholipid hydroperoxide glutathione peroxidase GPX4 (Homo sapiens) (UniProt P36969); assay: Primary qHTS Assay for Inhibitors of Recombinant Selenoprotein Glutathione Peroxidase 4 (GPX4) (AID 1845192); further: nearly all actives have a fitted effect of over 65% in size; further: potency means the concentration at half of the fitted maximal effect
In short: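 GR-coupled assay: recombinant GPX4 preincubated 30 min with compound at room temperature; final 200 nM GPX4, 1 mM GSH, 0.5 mM cumene hydroperoxide, 0.5 mM NADPH, 100 nM GR, 0.01% BSA, pH 7.5 Tris. NADPH fluorescence (340/450 nm) read at 0 and 15 min.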

[4] = molecular target: Estrogen receptor (Homo sapiens) (UniProt P03372); assay: qHTS assay for small molecule antagonists of estrogen receptor alpha signaling (AID 588513; active means well fitted curve in the direction sought with a large enough effect in the signal ratio, with a control signal flat, not every such curve was filed as active; the % refers to the signal ratio; further: on the % scale 0 is the no-effect control and ±100 the full control effect)
In short: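 ER-alpha-UAS-bla GripTite HEK 293 cells in 2% charcoal/dextran-treated FBS medium; compounds titrated (1:2, duplicate), then stimulated with 0.5 nM 17-beta-estradiol for 18 h at 37C. CCF4 beta-lactamase fluorescence; Hill-fit IC50 and efficacy.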

[5] = molecular target: Vitamin D3 receptor (Homo sapiens) (UniProt P11473); assay: qHTS assay for small molecule antagonists of vitamin D receptor signaling (AID 588541; calls by dose curve;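 further: receptor activated by calcitriol during compound treatment; on the % scale 0 is the no-effect control and ±100 the full control effect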)
In short: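 VDR-UAS-bla HEK293T cells in 2% charcoal-stripped FBS were stimulated with 1-alpha,25-dihydroxyvitamin D3 (3 nM final) plus compound for 16 h at 37 C. The beta-lactamase CCF4 readout was normalized to 50 nM agonist and DMSO, and Hill fits gave IC50.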

[6] = molecular target: Vitamin D3 receptor (Homo sapiens) (UniProt P11473); assay: qHTS assay for small molecule agonists of vitamin D receptor signaling (AID 588543; calls by dose curve;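 further: 0% = DMSO basal and 100% = reference agonist control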)
In short: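 VDR-UAS-bla HEK293T cells, 2000/well, 2% charcoal-stripped FBS; compound titration 16 h at 37 C; CCF4 beta-lactamase ratio read. Normalized to 50 nM 1-alpha,25-dihydroxyvitamin D3 (100%) and DMSO; Hill fit gives EC50, efficacy.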

[7] = qHTS assay for small molecule agonists of the antioxidant response element (ARE) signaling pathway (AID 651741; active means well fitted activation curve with a large enough effect in the signal ratio; the % refers to the signal ratio; further: potency means the concentration at half of the fitted maximal effect; on activation: % of control where 0% means no effect)
In short: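 CellSensor ARE-bla HepG2 cells (2,000/well) carrying ARE-driven beta-lactamase, exposed 16 h at 37 C. LiveBLAzer B/G FRET substrate added for 2 h at room temperature; fluorescence intensity read.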

[8] = qHTS assay for small molecule activators of the p53 signaling pathway (AID 651743; active means well fitted activation curve with a large enough effect in the signal ratio, not every such curve was filed as active; the % refers to the signal ratio; further: % of control where 0% means no effect); details: HCT-116 p53RE-bla, beta-lactamase FRET ratio, 16 h; activation: active compounds read high
In short: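 p53RE-bla HCT-116 cells carrying a beta-lactamase reporter under p53 response elements were exposed to compounds for 16 hours at 37 C. Reporter activity read as fluorescence after 2 hours at room temperature with LiveBLAzer B/G FRET substrate.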

[9] = Cell Viability - BJ (AID 421; calls by dose curve;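 further: potency means the concentration at half of the fitted maximal effect; cells exposed to compound for 40 hours at 37 °C before readout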); details: BJ fibroblast viability, qHTS
In short: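 Cytotoxicity in human BJ foreskin fibroblasts is scored as loss of cellular ATP after a 40-hour exposure, measured by luciferase luminescence. Controls are DMSO and 100 uM tamoxifen.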

[10] = Cell Viability - Jurkat (AID 426;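 active means dose-dependent loss of cell ATP signal giving a full or clear fitted curve, ranked by lower potency value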; further: potency means the concentration at half of the fitted maximal effect); details: qHTS
In short: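 qHTS, 1536-well; Jurkat E6-1, 5000 cells/well, complete medium; cpd 40 hr, 37 °C; CellTiter-Glo 20 min RT; luminescence. AC50 by Hill fit.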

[11] = Cell Viability - Hek293 (AID 427;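 active means compounds whose dose-response curve shows a full or clear partial loss of cell viability, called from curve shape rather than a numeric limit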;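 further: potency means the concentration at half of the fitted maximal effect; cells exposed to compound for 40 hours at 37 °C before reading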); details: qHTS
In short: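 qHTS, human embryonic kidney (adenovirus-transformed) cells; 40 hr cpd, 37 °C; CellTiter-Glo ATP luminescence. Norm: DMSO = 0, 100 uM tamoxifen = 100% inhibition. Hill-fit AC50.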

[12] = Cell Viability - MRC5 (AID 434; calls by dose curve;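 further: potency means the concentration at half of the fitted maximal effect; potency reflects cytotoxicity seen as loss of intracellular ATP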); details: MRC5 lung fibroblast viability, qHTS
In short: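 MRC5 normal human lung fibroblasts, 1500 cells/well, exposed to compound for 40 hr at 37 C. Cellular ATP was read by CellTiter-Glo luminescence; data normalized to DMSO and 100 uM tamoxifen, with AC50 from Hill fits.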

[13] = Cell Viability - Renal Proximal Tubule (AID 545); details: renal proximal tubule cells viability, primary cells of rat origin; at 91.7 µM (top of the series); further: nearly all actives have a fitted effect of over 40% in size
In short: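 Rat renal proximal tubule primary cells, 1000/well, exposed to compounds for 40 hr at 37 °C in complete medium; cellular ATP read by CellTiter-Glo luminescence. AC50 from concentration-response fitted with standard Hill equation.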

[14] = Cellular Toxicity (caspase-3) HepG2 (AID 654);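 further: cells exposed to compound for 16 hours before reading; 0% = DMSO alone and 100% = caspase signal from 100 µM tamoxifen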
In short: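 Cells plated 5 hr at 37 °C, compound added, incubated 16 hr at 37 °C. Caspase-Glo 3/7 reagent followed, 20 min at room temperature, then luminescence read. Activation scored as signal increase; AC50 from Hill fit.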

[15] = Cellular Toxicity (caspase-3) Jurkat (AID 655); details: Jurkat caspase-3 activation, luminescence, DMSO = 0%, tamoxifen = 100%; at 92.2 µM (top of the series);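 further: cells exposed to compound for 16 h at 37 °C before reading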
In short: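 Jurkat cells (5000/well) in complete medium exposed 16 h at 37 C; caspase-3/7 activity read by Caspase-Glo luminescence after 20 min at room temperature. Normalized to DMSO and 100 uM tamoxifen; AC50 from Hill fits.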

[16] = Cellular Toxicity (caspase-3) HUV-EC-C (AID 656)
In short: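 HUV-EC-C cells (1000/well) in complete medium, compound-treated 16 h at 37 °C; caspase-3/7 activity read by Caspase-Glo 3/7 luminescence. Normalized to DMSO (basal) and 100 uM tamoxifen (100%); AC50 from Hill-equation concentration-response fits.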

[17] = qHTS Assay for Identification of Small Molecule Inducers of Hypoxia Response (AID 2120; active means well fitted curve in the direction sought with a large enough effect in the signal ratio, with a control signal flat, not every such curve was filed as active; the % refers to the signal ratio; further: 0% is about no effect)
In short: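 ME-180 HRE-bla cells plated in Opti-MEM/0.5% dialyzed FBS, rested 4-5 h, then dosed with compound titrations by pin tool. After 17 h at 37 degrees C, CCF4 dye loaded 2.5 h at RT; 460/530 nm ratio gave %Activity and AC50.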

[18] = molecular target: Voltage-gated inwardly rectifying potassium channel KCNH2 (Homo sapiens) (UniProt Q12809); assay: qHTS Assay for Small Molecule Inhibitors of the Human hERG Channel Activity (AID 588834);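 further: top concentration of the series differs between compounds; on the % scale 0 is the no-effect control and ±100 the full control effect; lower thallium flux fluorescence means stronger hERG block; nearly all actives have a fitted effect of over 50% in size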
In short: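 U2OS cells BacMam-transduced with hERG, 2000 cells/well, compound ~10 min at 37 °C before stimulation buffer. FluxOR thallium flux fluorescence read kinetically on FDSS; decrease indicates block; AC50 from Hill fits.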

[19] = qHTS assay for small molecule disruptors of the mitochondrial membrane potential - 5 hr assay (AID 651755; calls by dose curve; further: on the % scale 0 is the no-effect control and ±100 the full control effect; nearly all actives have a fitted effect of over 40% in size)
In short: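 HepG2 cells (2,000/well), attached overnight, exposed to compound 5 hr at 37C, then Mito-MPS dye 30 min. Fluorescence read for monomers (490/535 nm) and aggregates (540/590 nm).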

[20] = molecular target: Nuclear receptor ROR-gamma (Homo sapiens) (UniProt P51449); assay: qHTS assay for small molecule antagonists of the retinoid-related orphan receptor gamma (ROR-gamma) signaling pathway (AID 651802);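 further: CHO cells with doxycycline-induced ROR-gamma expression; luciferase reporter luminescence driven by ROR response element; on the % scale 0 is the no-effect control and ±100 the full control effect; nearly all actives have a fitted effect of over 60% in size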
In short: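 CHO, TET-inducible ROR + RORE-LUC reporter, 1536-well qHTS. Compound pinned, doxycycline added, 16hr 37C/5% CO2. ONE-Glo, 30 min RT, luminescence; signal drop scored as antagonism.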

Sequence of Cytochrome P450 2D6 (Homo sapiens) (P10635 whole entry, looked up): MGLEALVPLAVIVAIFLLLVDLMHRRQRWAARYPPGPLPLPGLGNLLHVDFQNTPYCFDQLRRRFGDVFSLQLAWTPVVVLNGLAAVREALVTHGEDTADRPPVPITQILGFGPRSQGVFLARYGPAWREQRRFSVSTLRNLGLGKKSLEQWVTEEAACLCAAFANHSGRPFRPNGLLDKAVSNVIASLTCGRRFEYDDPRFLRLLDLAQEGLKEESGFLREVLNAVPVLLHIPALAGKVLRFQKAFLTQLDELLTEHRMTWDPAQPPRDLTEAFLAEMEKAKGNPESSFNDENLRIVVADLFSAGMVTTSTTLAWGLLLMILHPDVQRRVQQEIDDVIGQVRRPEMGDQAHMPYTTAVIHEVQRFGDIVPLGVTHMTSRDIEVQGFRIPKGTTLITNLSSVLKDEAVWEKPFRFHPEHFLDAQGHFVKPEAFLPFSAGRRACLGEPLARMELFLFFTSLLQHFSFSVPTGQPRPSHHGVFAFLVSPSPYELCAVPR
Sequence of Nuclear receptor ROR-gamma (Homo sapiens) (P51449 whole entry, looked up): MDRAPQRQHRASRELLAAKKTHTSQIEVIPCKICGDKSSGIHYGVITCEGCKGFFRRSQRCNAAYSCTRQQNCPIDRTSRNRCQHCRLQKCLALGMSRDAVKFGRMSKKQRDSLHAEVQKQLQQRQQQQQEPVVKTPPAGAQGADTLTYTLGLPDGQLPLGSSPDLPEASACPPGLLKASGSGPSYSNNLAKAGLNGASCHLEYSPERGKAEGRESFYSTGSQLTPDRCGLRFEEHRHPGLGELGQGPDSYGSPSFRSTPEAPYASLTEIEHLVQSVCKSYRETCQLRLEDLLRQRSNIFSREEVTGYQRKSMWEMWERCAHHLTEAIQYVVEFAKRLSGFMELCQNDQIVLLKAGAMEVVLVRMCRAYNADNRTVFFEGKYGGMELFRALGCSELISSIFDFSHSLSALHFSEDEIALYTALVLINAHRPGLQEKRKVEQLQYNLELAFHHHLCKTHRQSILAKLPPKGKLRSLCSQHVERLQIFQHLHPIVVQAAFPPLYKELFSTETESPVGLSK
Sequence of Phospholipid hydroperoxide glutathione peroxidase GPX4 (Homo sapiens) (P36969 whole entry, looked up): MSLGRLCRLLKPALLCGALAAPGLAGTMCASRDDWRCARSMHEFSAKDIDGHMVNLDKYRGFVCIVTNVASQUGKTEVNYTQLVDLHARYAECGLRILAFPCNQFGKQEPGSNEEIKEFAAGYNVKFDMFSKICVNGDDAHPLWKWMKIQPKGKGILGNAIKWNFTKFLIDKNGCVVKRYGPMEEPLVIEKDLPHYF
Sequence of Glutathione peroxidase 1 (Homo sapiens) (P07203 whole entry, looked up): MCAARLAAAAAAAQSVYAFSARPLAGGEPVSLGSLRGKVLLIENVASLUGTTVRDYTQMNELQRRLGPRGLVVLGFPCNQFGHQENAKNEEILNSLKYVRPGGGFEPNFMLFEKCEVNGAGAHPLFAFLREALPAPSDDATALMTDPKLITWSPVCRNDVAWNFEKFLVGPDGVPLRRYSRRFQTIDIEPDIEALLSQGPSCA
Sequence of Vitamin D3 receptor (Homo sapiens) (P11473 whole entry, looked up): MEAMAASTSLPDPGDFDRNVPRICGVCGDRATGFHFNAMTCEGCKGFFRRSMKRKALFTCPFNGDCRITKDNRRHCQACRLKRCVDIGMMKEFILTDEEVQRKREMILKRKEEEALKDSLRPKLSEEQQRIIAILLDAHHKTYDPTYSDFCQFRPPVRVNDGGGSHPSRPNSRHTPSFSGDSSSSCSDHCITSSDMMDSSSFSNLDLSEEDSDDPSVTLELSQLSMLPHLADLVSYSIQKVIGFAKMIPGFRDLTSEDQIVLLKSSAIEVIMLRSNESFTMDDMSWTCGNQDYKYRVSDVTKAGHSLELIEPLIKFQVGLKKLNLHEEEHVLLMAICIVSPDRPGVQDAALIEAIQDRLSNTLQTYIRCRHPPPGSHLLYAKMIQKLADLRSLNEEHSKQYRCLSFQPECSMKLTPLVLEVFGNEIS
Sequence of Estrogen receptor (Homo sapiens) (P03372 whole entry, looked up): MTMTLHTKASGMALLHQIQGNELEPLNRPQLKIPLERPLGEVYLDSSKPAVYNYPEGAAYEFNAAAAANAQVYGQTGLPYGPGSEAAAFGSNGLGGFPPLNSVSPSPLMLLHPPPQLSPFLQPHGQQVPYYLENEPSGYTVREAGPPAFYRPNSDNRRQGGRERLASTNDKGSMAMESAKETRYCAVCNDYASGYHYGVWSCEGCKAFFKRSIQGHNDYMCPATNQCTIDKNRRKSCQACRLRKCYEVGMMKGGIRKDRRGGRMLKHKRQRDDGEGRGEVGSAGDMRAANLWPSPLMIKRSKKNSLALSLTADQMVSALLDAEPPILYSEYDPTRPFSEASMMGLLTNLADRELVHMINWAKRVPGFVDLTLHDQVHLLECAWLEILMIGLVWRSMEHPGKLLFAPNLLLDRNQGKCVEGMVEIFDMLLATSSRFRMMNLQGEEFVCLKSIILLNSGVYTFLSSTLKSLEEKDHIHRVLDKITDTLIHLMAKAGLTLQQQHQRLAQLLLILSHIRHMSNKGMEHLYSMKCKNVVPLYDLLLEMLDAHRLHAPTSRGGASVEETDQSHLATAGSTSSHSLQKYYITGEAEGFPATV
Sequence of Voltage-gated inwardly rectifying potassium channel KCNH2 (Homo sapiens) (Q12809 whole entry, looked up): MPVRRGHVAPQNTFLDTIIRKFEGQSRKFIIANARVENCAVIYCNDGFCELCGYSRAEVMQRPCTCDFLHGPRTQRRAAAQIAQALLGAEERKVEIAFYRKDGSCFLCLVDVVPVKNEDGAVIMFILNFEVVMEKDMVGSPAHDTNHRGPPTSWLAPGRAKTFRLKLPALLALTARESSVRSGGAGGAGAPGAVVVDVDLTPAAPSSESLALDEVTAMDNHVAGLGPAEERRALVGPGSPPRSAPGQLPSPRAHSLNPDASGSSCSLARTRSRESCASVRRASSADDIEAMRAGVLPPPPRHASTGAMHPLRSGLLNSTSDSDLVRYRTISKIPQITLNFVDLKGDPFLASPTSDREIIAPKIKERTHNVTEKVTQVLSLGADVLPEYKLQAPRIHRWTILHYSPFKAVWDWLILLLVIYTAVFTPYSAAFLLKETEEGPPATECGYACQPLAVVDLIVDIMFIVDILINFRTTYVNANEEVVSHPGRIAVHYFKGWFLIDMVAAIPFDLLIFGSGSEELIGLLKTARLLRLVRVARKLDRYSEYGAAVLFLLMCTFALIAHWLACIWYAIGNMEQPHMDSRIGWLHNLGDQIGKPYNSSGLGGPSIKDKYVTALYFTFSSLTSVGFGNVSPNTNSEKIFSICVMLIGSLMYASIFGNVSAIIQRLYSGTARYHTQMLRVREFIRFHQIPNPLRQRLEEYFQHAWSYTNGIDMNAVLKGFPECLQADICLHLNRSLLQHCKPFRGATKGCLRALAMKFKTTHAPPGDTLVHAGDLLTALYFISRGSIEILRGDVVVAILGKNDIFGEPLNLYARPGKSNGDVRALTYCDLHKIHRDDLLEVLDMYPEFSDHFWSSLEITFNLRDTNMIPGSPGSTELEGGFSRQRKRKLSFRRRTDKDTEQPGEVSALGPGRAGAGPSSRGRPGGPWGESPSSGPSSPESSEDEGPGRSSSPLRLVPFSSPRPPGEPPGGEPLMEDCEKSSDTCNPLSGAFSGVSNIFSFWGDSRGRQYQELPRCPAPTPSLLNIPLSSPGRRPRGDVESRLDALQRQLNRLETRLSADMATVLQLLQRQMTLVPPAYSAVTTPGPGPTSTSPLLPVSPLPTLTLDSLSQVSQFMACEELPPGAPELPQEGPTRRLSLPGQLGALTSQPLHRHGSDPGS

COc1cccc(-c2cncnc2NCCc2c[nH]c3ccc(OC)cc23)c1
active: Potency [1] 2.51 µM

COc1ccccc1CNc1ncncc1-c1ccccc1Cl
active: Potency [1] 2 µM

COc1ccccc1CNc1ncncc1-c1ccccc1C(F)(F)F
active: Potency [1] 2 µM

COc1ccc2[nH]cc(CCNc3ncnc4ccc(-c5ccoc5)cc34)c2c1
active: Potency [1] 5.01 µM

CN(C)c1ccc(-c2nccc(NCc3cccs3)n2)cc1
active: Potency [1] 0.126 µM

COc1ccc2[nH]cc(CCNc3ncncc3-c3ccccc3C)c2c1
active: Potency [1] 1.26 µM

CC1(C)C2CCC1(C)C(O)C2 (stereo not given)
inactive: Potency [2] | Potency [3]

C=CC(C)(CCC=C(C)C)OC(C)=O (stereo not given)
inactive: Potency [4] | outcome [5] | outcome [6] | Potency [7] | activation [8] -1.51%

CC(=O)OC1CC2CCC1(C)C2(C)C (stereo not given)
inactive: Potency [2] | Potency [3]

CCCCCC/C=C\CCCCCCCC(=O)O
active: Potency [3] 14.1 µM
inactive: Potency [2]

C=CC(=C)CCC=C(C)C
inactive: Potency [9] > 92 µM | Potency [10] > 92 µM | Potency [11] > 92 µM | Potency [12] > 92 µM | activity change, negative = cytotoxicity [13] 6.82% | outcome [14] | caspase-3 activation [15] -0.362% | outcome [16] | outcome [17] | Potency [4] | outcome [5] | outcome [6] | Potency [18] | Potency [7] | activation [8] 0.0217% | Potency [19] | Potency [20]

Cc1ncc(COP(=O)(O)O)c(C)c1O
inactive: Potency [2] | Potency [3]

CC(C)=CCCC(C)=CCCC(C)=CCCC=C(C)CCC=C(C)CCC=C(C)C
inactive: Potency [2] | Potency [3]

O=C(O)c1ccccc1
inactive: Potency [9] > 92 µM | Potency [10] > 92 µM | Potency [11] > 92 µM | Potency [12] > 92 µM | activity change, negative = cytotoxicity [13] -3.81% | outcome [14] | caspase-3 activation [15] 0.102% | outcome [16] | outcome [17] | Potency [4] | outcome [5] | outcome [6] | Potency [18] | Potency [7] | activation [8] 7.69% | Potency [19] | Potency [20]

CCCCCCCCCCCCCC(=O)O
inactive: Potency [9] > 92 µM | Potency [10] > 92 µM | Potency [11] > 92 µM | Potency [12] > 92 µM | activity change, negative = cytotoxicity [13] -23% | outcome [14] | caspase-3 activation [15] -2.86% | outcome [16] | outcome [17] | Potency [4] | outcome [5] | outcome [6] | Potency [18] | Potency [7] | activation [8] -1.59% and 5.08% | Potency [19] | Potency [20]

COc1ccc(/C=C/c2cc(OC)cc(=O)o2)cc1
active: Potency [7] 1.88 µM
inactive: Potency [9] > 92 µM | Potency [10] > 92 µM | Potency [11] > 92 µM | Potency [12] > 92 µM | activity change, negative = cytotoxicity [13] -20.5% | outcome [14] | caspase-3 activation [15] -4.41% | outcome [16] | outcome [17] | Potency [4] | outcome [5] | outcome [6] | Potency [18] | activation [8] 10.5% | Potency [19] | Potency [20]

COc1cc(/C=C/c2ccccc2)oc(=O)c1
inactive: Potency [9] > 92 µM | Potency [10] > 92 µM | Potency [11] > 92 µM | Potency [12] > 92 µM | activity change, negative = cytotoxicity [13] -15.2% | outcome [14] | caspase-3 activation [15] -4.56% | outcome [16] | outcome [17] | Potency [4] | outcome [5] | outcome [6] | Potency [18] | activation [8] -4.84% | Potency [19] | Potency [20]

CCCCCCCCCCCC(=O)O
inactive: Potency [9] > 92 µM | Potency [10] > 92 µM | Potency [11] > 92 µM | Potency [12] > 92 µM | activity change, negative = cytotoxicity [13] -7.81% and -14% | outcome [14] | caspase-3 activation [15] -6.31% and -4.32% | outcome [16] | outcome [17] | Potency [18] | Potency [7] | Potency [19] | Potency [20]

CCCCC/C=C/C/C=C/CCCCCCCC(=O)O
inactive: Potency [2]
active: Potency [3] 4.47 µM
